The values below come from PubChem BioAssay.

One may read the inhibition as the drop in the measured response relative to a control, in per cent.

Assay [1] is described as follows: yeast TOR pathway RPL19A-GFP modulators, primary screen, cell-based, S. cerevisiae, multiplex flow cytometry (AID 1862; in the data active = percent of DMSO control GFP below about 86%;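 also: lower values mimic rapamycin by blocking the RPL19A rise seen in DMSO cells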). The settings on record: S. cerevisiae RPL19A-GFP strain, flow cytometry fluorescence, 3 h; at 10 µM; stronger effect = lower value.
The nature of assay [2]: modulators of MEP2-GFP levels in yeast, primary screen, S. cerevisiae, multiplex flow cytometry (AID 1867;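 active = GFP response, as percent of the DMSO control, above the screen-wide mean plus 3 SD, about 139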;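 also: median GFP channel fluorescence of barcode-gated MEP2-GFP cells measured by flow cytometry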). The note with it: S. cerevisiae MEP2-GFP strain, 3 h, at 10 µM, stronger effect = higher value, 100% means same as DMSO wells. For orientation: In flow cytometry, cells or beads pass a laser one at a time.
Assay [3] in a line: modulators of CIT2-GFP expression in yeast, primary screen, S. cerevisiae, GFP fusion, multiplex flow cytometry (AID 1870;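 active = percent response above a set limit, the screen-wide mean plus 3 SD, cut at about 130% in these data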;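 also: barcoded CIT2-GFP strain pooled with four other GFP strains with rapamycin as positive control; median GFP fluorescence per well over plate mean of DMSO wells so 100% = DMSO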). The settings on record: 3 h, at 10 µM, stronger effect = higher value.
A short description of assay [4]: modulators of LAP4-GFP expression in yeast, primary screen, S. cerevisiae, multiplex flow cytometry (AID 1873;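 active = GFP signal, as percent of the solvent control, above the screen mean plus 3 SD, about 149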). The note with it: 3 h, at 10 µM, stronger effect = higher value.
Assay [5] can be described thus: modulators of AGP1-GFP expression in yeast TOR pathway, primary screen, cell-based, multiplex flow cytometry, S. cerevisiae (AID 1887;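 active = GFP signal above the screen-wide mean plus 3 SD, that is over about 124.5% of the solvent control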;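 also: AGP1-GFP fusion strain of S. cerevisiae within a five-strain barcoded multiplex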). The settings on record: 3 h, at 10 µM, stronger effect = higher value.
Assay [6] can be described thus: inhibitors of CD8+ T cell-vesicle binding, pilot screen, LFA-1/ICAM-1 modulator project, MLPCN validation set, flow cytometry (AID 2523;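 active = response below a set limit, under 55% cells CD8-positive and vesicle-bound, and CD8 cells' 90th-percentile brightness under 279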;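 as to vesicle binding response: mean PE anti-B7-1 fluorescence of CD8+ cells relative to row control; 100% = QL9-loaded vesicles with DMSO vehicle in the same plate row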). The note with it: 2C mouse CD8+ T cells, at 7 µM, stronger effect = lower value; double positive events: measured here: CD8+/vesicle+ event percentage.
The target of assay [7] is Integrin beta-1 (Homo sapiens) + Integrin alpha-4 (Homo sapiens) (UniProt P13612+P05556). Description: inhibition of HUTS-21 binding to VLA-4, pilot screen, VLA-4 allosteric modulator project, U937 cells, HUTS-21 mAb, flow cytometry, validation set (AID 2674;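 active = inhibition above 50%, about 3 SD of the validation set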;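 also: antibody binding induced by the VLA-4 ligand LDV present at three times its Kd; 0% = LDV ligand with antibody and no compound and 100% = antibody without LDV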). The settings on record: HUTS-21 LIBS mAb binding, at 6.7 µM, stronger effect = higher value, binding induced by LDV ligand.

Assay [8] is described as follows: superoxide lowering in aged yeast cells, pilot screen, validation compound set (AID 2706;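 active = superoxide response below 65% of plate, a cut near 3 SD across the whole screen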;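 also: yeast exposed to compound for one week at 30 degrees C before staining; 100% = mean of all compound wells on the same plate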). The settings on record: S. cerevisiae aging, superoxide DHE fluorescence; at 10 µM; stronger effect = lower value.
For assay [9], the target named is Beta-adrenergic receptor kinase 1 (Homo sapiens) (UniProt P25098). Description: GRK2 binders displacing RNA aptamer, biochemical, validation, human GRK2, bead flow cytometry (AID 488806;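 active = aptamer binding inhibition above 30%, about 3 SD of noise from non-fluorescent compounds; inactive = inhibition at or below 30%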). The note with it: bead-bound GRK2, FAM-aptamer displacement, at 10 µM, stronger effect = higher value.
Assay [10] deals with Beta-2 adrenergic receptor (Homo sapiens) (UniProt P07550). Description: beta2AR agonists driving receptor internalization, pilot screen, cell-based, FAP fluorogen, flow cytometry, validation set (AID 504459).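 Also: agonist-driven loss of surface beta2AR via internalization measured by FAP dye flow cytometry.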 The settings on record: Am2.2-beta2AR cells, FAP surface receptor flow cytometry; at 10 µM; stronger effect = higher value.
Assay [11] concerns the target AP-2 complex subunit beta (Homo sapiens) (UniProt P63010). Description: inhibitors of arrestin peptide binding to AP2, pilot screen, biochemical, validation set, GST-AP2 beads, flow cytometry (AID 504541;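 active = inhibition above 54%, about 3 SD of non-fluorescent compounds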;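 also: AP2 carries R879A mutation and is captured from E. coli lysate; bead-bound FITC arrestin peptide fluorescence measuring arrestin peptide binding to AP2; 0% = DMSO wells and 100% = excess unlabeled arrestin peptide control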). The note with it: FITC arrestin peptide, at 10 µM, stronger effect = higher value, AP2 beta2 appendage fragment, R879A mutant.
Assay [12] can be described thus: yeast V-ATPase proton transport modulators, S. cerevisiae, pHLuorin, HTS validation (AID 504600; in the data active = response above about 15%;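 also: plate controls were DMSO for no effect and reference compound for full effect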). The settings on record: S. cerevisiae pHLuorin cytosolic pH, at 10 µM, stronger effect = higher value.
In assay [13] the test system is anti-desmoglein-3 scFv antibody binding to human DSG3. Description: inhibitors of anti-DSG3 scFv binding to DSG3, pilot screen, biochemical, validation compound set, bead-based, flow cytometry (AID 588368;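 active = binding below the plate cutoff, the plate median minus 3 SD, with a reading above zero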;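 also: signal is the median channel fluorescence of bead-bound GFP antibody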). The note with it: Protein G beads, DSG3-Fc, scFv-GFP binding, at 10 µM, stronger effect = lower value.
The nature of assay [14]: inhibitors of fungal efflux pumps CDR1, CDR2, MDR1, pilot screen, validation compound set, multiplex, phenotypic (AID 588506;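 active = efflux inhibition above 0.42, the validation set average plus 4 SD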;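 also: Nile Red retained in cells so higher fluorescence means more efflux inhibition; 0 = negative control wells and 1 = enniatin B 25 µM full block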). The settings on record: S. cerevisiae pump-expressing triplex, Nile Red efflux flow cytometry; at 10 µM; stronger effect = higher value; the pumps come from Candida albicans.
The target of assay [15] is ATP-binding cassette sub-family B member 6 (Homo sapiens) (UniProt Q9NP58). Description: ABCB6 transporter inhibitors, pilot screen, K562-ABCB6 cells, flow cytometry, validation set (AID 588550;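 active = inhibition above the screen-wide mean plus 3 SD, about 51%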;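 also: 0% = DMSO wells and 100% = benzethonium chloride 70 µM positive control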). The note with it: K562-ABCB6 porphyrin accumulation, 1 h, at 10 µM, stronger effect = higher value.
A short description of assay [16]: promoters of myeloid differentiation in arrested cells, primary screen, cell-based, GFP/MAC1 double positive, flow cytometry, validation set (AID 588685;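 active = differentiation response of at least 50%, scaled between solvent and reference control, from cells with both markers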;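 also: compound exposure lasts four days before antibody staining and flow analysis; 0% = DMSO wells and 100% = 5 µM fulvestrant positive control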). The settings on record: ER-HoxA9 marrow cells, stronger effect = higher value, normalized: vehicle 0, fulvestrant 100.

Molecules are shown by their SMILES. Results filed as inconclusive are left out. The source made the active and inactive calls.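 The calls were made as follows, unless noted: active = percent response above 42, roughly 3 SD of non-fluorescent test compounds; inactive = the rest.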

Chain of Integrin beta-1 (Homo sapiens) + Integrin alpha-4 (Homo sapiens) (P05556 whole entry, looked up): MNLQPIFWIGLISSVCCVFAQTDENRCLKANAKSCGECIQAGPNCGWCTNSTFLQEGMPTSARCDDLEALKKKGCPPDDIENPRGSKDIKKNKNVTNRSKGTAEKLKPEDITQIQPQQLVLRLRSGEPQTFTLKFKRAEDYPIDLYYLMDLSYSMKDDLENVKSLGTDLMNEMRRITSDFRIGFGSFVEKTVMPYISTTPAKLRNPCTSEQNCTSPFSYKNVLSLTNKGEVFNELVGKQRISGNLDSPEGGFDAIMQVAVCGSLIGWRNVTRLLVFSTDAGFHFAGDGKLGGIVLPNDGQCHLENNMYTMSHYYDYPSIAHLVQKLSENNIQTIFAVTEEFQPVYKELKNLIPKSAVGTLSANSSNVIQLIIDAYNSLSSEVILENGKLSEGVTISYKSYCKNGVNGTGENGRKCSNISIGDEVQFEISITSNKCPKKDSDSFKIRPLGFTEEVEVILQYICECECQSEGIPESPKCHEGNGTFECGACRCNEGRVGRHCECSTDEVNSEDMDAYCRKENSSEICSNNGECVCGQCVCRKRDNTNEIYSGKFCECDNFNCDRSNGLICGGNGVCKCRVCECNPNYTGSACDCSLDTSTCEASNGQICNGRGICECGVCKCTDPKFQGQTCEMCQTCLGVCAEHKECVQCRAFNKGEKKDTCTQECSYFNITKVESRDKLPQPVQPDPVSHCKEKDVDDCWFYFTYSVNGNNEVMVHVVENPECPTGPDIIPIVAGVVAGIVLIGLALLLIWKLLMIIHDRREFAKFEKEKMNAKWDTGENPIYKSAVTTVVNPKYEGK
Chain of Integrin beta-1 (Homo sapiens) + Integrin alpha-4 (Homo sapiens) (P13612 whole entry, looked up): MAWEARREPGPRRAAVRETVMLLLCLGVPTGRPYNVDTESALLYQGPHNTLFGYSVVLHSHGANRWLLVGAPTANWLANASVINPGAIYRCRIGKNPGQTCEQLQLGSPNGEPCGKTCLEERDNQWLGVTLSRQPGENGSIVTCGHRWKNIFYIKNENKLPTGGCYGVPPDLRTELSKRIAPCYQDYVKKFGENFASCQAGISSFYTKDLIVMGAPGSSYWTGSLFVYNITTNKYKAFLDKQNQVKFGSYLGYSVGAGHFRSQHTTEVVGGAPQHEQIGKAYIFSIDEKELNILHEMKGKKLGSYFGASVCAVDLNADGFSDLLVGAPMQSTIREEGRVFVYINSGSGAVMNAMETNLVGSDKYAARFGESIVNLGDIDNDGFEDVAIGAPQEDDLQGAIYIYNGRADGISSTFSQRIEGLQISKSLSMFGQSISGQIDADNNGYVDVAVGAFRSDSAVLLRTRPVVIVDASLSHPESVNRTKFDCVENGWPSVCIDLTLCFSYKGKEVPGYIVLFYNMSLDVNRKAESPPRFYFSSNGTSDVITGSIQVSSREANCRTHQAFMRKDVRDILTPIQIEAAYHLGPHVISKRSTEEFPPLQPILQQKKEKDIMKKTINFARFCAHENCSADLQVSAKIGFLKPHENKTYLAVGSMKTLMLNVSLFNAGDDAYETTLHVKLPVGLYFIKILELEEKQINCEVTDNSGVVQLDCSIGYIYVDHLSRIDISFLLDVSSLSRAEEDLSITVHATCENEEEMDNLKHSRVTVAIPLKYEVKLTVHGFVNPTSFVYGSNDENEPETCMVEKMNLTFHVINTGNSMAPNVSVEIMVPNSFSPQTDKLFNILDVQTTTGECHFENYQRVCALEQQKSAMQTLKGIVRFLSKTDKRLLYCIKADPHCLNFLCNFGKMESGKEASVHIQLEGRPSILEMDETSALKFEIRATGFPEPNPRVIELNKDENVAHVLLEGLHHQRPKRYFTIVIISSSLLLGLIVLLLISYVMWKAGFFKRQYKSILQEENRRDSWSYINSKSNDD
Chain of ATP-binding cassette sub-family B member 6 (Homo sapiens) (Q9NP58 whole entry, looked up): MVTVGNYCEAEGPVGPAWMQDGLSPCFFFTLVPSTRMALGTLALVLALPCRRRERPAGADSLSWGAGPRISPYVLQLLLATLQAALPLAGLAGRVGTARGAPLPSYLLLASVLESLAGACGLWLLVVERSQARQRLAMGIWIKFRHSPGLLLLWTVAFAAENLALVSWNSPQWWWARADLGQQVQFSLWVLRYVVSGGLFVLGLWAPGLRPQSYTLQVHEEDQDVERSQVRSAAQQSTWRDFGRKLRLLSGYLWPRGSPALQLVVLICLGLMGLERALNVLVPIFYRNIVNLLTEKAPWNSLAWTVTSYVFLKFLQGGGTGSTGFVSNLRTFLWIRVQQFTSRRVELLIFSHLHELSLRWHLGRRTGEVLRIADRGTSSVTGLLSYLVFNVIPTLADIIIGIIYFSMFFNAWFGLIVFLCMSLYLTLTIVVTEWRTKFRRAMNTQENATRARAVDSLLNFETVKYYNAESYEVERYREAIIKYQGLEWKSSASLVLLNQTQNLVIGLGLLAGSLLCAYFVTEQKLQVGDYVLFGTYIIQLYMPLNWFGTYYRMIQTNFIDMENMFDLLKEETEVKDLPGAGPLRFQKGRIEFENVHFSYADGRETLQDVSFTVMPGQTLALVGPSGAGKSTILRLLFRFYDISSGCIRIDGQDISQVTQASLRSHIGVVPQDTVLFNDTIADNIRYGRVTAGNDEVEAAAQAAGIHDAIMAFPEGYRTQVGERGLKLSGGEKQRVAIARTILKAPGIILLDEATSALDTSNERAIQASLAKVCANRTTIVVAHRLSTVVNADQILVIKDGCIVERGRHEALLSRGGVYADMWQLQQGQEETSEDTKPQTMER
Chain of AP-2 complex subunit beta (Homo sapiens) (P63010 whole entry, looked up, the tested form may be a part, one chain of several): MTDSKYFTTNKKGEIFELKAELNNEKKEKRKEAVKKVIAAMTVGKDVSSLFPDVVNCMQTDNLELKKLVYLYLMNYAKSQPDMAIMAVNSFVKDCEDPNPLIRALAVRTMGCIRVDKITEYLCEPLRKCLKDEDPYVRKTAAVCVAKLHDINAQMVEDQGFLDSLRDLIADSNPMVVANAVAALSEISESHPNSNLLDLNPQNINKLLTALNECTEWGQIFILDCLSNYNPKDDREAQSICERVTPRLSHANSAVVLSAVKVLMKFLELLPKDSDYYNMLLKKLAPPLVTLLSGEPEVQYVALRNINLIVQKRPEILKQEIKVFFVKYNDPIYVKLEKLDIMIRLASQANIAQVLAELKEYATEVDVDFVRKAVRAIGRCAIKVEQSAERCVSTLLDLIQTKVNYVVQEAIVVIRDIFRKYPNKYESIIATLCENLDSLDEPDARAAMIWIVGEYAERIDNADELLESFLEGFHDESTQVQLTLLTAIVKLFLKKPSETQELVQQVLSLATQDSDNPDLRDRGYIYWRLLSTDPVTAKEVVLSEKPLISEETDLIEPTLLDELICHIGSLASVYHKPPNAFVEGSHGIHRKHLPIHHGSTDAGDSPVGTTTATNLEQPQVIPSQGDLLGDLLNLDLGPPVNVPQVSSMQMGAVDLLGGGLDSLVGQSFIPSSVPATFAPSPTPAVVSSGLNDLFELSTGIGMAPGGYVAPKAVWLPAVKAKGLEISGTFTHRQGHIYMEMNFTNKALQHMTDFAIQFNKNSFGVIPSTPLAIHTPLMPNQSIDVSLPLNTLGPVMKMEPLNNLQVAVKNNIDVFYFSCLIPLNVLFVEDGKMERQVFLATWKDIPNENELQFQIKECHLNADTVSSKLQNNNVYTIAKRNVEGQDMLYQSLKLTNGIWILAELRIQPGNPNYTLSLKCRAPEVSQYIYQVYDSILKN
Chain of Beta-adrenergic receptor kinase 1 (Homo sapiens) (P25098 whole entry, looked up): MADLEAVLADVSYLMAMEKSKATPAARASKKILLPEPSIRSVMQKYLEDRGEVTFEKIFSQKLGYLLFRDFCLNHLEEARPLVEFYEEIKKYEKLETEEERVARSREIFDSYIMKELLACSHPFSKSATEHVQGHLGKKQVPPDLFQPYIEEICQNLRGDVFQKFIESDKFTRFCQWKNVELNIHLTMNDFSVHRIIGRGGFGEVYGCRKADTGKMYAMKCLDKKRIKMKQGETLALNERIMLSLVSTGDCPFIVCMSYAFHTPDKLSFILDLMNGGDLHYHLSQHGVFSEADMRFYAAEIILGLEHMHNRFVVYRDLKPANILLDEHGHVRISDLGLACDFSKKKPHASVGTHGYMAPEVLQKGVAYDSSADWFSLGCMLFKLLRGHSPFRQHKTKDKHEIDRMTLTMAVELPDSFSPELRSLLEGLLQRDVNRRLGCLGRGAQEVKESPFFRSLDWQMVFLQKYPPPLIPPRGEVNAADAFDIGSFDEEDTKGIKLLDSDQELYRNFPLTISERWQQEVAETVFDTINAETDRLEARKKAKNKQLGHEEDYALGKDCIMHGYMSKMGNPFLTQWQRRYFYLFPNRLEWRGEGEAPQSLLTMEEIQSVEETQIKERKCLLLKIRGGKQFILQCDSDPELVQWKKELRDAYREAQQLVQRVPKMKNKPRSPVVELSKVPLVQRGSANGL
Chain of Beta-2 adrenergic receptor (Homo sapiens) (P07550 whole entry, looked up): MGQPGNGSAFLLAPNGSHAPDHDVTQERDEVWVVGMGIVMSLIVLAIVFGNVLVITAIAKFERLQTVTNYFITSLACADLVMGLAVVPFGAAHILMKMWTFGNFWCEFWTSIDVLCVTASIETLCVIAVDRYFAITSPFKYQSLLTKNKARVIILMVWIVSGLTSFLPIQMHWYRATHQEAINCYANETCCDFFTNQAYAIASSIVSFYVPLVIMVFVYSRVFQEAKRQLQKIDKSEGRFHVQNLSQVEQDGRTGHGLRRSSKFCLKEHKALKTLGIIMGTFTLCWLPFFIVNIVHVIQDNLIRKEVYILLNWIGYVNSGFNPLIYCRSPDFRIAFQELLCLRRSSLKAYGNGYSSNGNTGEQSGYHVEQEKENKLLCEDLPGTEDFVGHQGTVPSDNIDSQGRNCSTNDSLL

Consider `CC(C)CC(=O)NC(NC(=O)CC(C)C)c1cccc([N+](=O)[O-])c1`, for which the percent of DMSO control GFP in assay [1] is 101% (inactive). Moreover, the figures for the GFP response vs DMSO in assay [2] and in [4] were 102% (inactive) and 100% (inactive), respectively. The percent response of DMSO control in assay [3] is 111% (inactive). Moreover, the GFP response, % of DMSO in assay [5] is 100% (inactive). The compound further had a double positive events in [6] of 60.1%. For the same compound, the vesicle binding response in [6] was 118% (inactive). In addition, the inhibition in [7] was 1.59% (inactive); in [11] it was 7.92% (inactive); in assay [15] it was 11% (inactive). Moreover, the superoxide response (% of plate) in assay [8] is 118% (inactive). The aptamer binding inhibition in assay [9] was 19% (inactive). The response in assay [10] was 3.17% (inactive); in assay [12] it was 3.51% (inactive). In addition, the binding (% of control) in assay [13] was 99% (inactive). Also, the efflux inhibition (fraction of control) in assay [14] was 0.09 (inactive). In [16], the differentiation response was -8.96% (inactive).

For the compound `CCCCOn1c(C)c(C(C)=O)c2c3no[n+]([O-])c3ccc21`, in assay [1], the percent of DMSO control GFP is 101% (inactive). The values for the GFP response vs DMSO in assay [2] and in assay [4] were 105% (inactive) and 120% (inactive), respectively. The percent response of DMSO control in assay [3] was 97.7% (inactive). Also, the GFP response, % of DMSO in assay [5] was 99.4% (inactive). Besides, the double positive events in assay [6] was determined as 59.8%. The vesicle binding response in assay [6] is 246% (inactive). Also, the inhibition in [7] is -12.7% (inactive); in [11], -10.5% (inactive); in assay [15], 7% (inactive). In addition, the superoxide response (% of plate) in assay [8] was 106% (inactive). Also, in assay [9], the aptamer binding inhibition is 0% (inactive). The response is 25.4% (inactive) in [10] and 5.1% (inactive) in [12]. The binding (% of control) in assay [13] is 94.3% (inactive). For the same compound, the efflux inhibition (fraction of control) in assay [14] was -0.1 (inactive). The differentiation response in assay [16] is 74.4% (active).

`COc1ccc(-c2cc(=O)oc3cc(OC(C)C(=O)O)ccc23)cc1` (stereo not drawn): in assay [1], the percent of DMSO control GFP was 107% (inactive). Further, the GFP response vs DMSO is 94.7% (inactive) in [2] and 104% (inactive) in [4]. Moreover, the percent response of DMSO control in assay [3] was 93.8% (inactive). Besides, the GFP response, % of DMSO in assay [5] was 107% (inactive). Besides, in assay [6], the double positive events was 63.4%. The vesicle binding response in assay [6] is 124% (inactive). Further, the inhibition was 11.7% (inactive) in [7], 6.04% (inactive) in assay [11] and 3% (inactive) in assay [15]. Moreover, the superoxide response (% of plate) in assay [8] is 115% (inactive). In [9], the aptamer binding inhibition was 3% (inactive). The response in assay [10] is -24.8% (inactive); in assay [12], 1.91% (inactive). Moreover, the binding (% of control) in assay [13] is 108% (inactive). In assay [14], the efflux inhibition (fraction of control) is 0 (inactive). The differentiation response in assay [16] is 19.6% (inactive).

`C/C=C/c1ccc(OCCCCN2CC(C)CC(C)C2)c(OC)c1` (stereo not drawn): the percent of DMSO control GFP in assay [1] is 102% (inactive). Besides, the GFP response vs DMSO in assay [2] was 107% (inactive); in [4], 96.6% (inactive). The percent response of DMSO control in assay [3] is 106% (inactive). Also, the GFP response, % of DMSO in [5] is 97.2% (inactive). In assay [6], the double positive events was 58.6%. The vesicle binding response in [6] is 52.4% (inactive). Moreover, the inhibition in assay [7] is 8.88% (inactive); in [11], 39.6% (inactive); in assay [15] it was -10% (inactive). Further, the superoxide response (% of plate) in assay [8] is 104% (inactive). Moreover, in [9], the aptamer binding inhibition is -1% (inactive). Also, the figures for the response in assay [10] and in [12] were -1.02% (inactive) and -3.37% (inactive), respectively. Also, the binding (% of control) in assay [13] was 99.7% (inactive). The efflux inhibition (fraction of control) in [14] is 0.02 (inactive). Further, the differentiation response in [16] was -1.71% (inactive).
